Screening data as filed in PubChem.
This is a sample that favours compounds with a hit; in the whole collection about 19% have one here.
HT1080 IDH1KD tx = HT-1080 IDH1 knockdown cell toxicity (counter line); HT-1080 IDH1 knockdown viability, ATP luminescence, 48 h; Potency, µM (highest dose often 46.1 µM), without a hit: at the highest dose activity, negative = toxicity, hits mostly cytotoxic; 2% of 360,000 active;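 note: potency is the fitted concentration of half-maximal effect; 0% = DMSO wells and -100% = cell-free medium wells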
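In this qHTS, HT-1080 cells depleted of IDH1 are exposed for 48 h at 37 °C to compound titrations. Toxicity is scored from CellTiter-Glo luminescence, with DMSO as full viability and medium alone as none.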
IL1B secr inh = inhibitors of inflammasome signaling (IL-1 beta secretion); THP-1 LPS/ATP IL-1B secretion, AlphaLISA, 16 h; active compounds read low; activity change, % at 57.5 µM; 4.7% of 360,000 active; AID 743279; in the data active = activity change below about -50%; inconclusive = mostly about -30% to -49%
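THP-1 cells pretreated 1 hr with compounds (up to 57.5 uM final), then stimulated with LPS (250 ng/mL final) plus ATP (1.25 mM final); secreted IL-1B measured by AlphaLISA after 16 hr, decreased signal indicating inhibition.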
ELG1 repair inh = blocks ELG1-dependent DNA repair in HEK293T cells | HEK293T ELG1-luciferase reporter, luminescence, 16 h; DNA damage induced by 5-fluorouridine | 2.3% of 330,000 active | AID 504467 | Potency, µM (top dose mostly 46.1 µM), without a hit: at the highest dose activity change, negative = inhibition, most hits filed as inhibitors; note: potency is the fitted concentration of half-maximal effect; nearly all actives have a fitted effect of over 55% in size
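Luminescence from the luciferase reporter, measured 30 min after ONE-Glo reagent at room temperature, was the read-out. Beforehand, 2,000 cells per well were exposed for 16 hr at 37 °C to 5-fluorouridine together with compound or vehicle.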
HT1080-NT tox = kills 2HG-producing HT-1080-NT fibrosarcoma cells; AID 686970; Potency, µM (series often up to 46.1 µM), without a hit: at the top dose activity, negative = less viability, actives largely listed as cytotoxic; 1.6% of 360,000 active; HT-1080-NT fibrosarcoma viability, CellTiter-Glo ATP luminescence, 48 h;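 note: NT is the 2HG producing partner of a matched IDH1 knockdown line; potency is the fitted concentration of half-maximal effect; 0% = DMSO-treated cells and -100% = media-only wells without cells; nearly all actives have a fitted effect of over 55% in size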
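HT-1080-NT fibrosarcoma cells (2HG-overproducing), 750 cells/well in RPMI with 5% FBS, dosed after 2 h and incubated 48 h at 37C. CellTiter-Glo luminescence normalized to DMSO and no-cell wells; concentration-response curves fitted and classed.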
TDP1 cell CPT = growth inhibition of DT40 Tdp1-/-;hTDP1 cells with camptothecin (screen for TDP1 inhibitors). Potency, µM (top dose mostly 46.2 µM), inactives show at the highest dose activity change, negative = growth inhibition, most hits filed as inhibitors. 12% of 420,000 active. chicken DT40 Tdp1-/-;hTDP1 cells + 20 nM CPT, ATP luminescence, 48 h; note: potency is the fitted concentration of half-maximal effect; nearly all actives have a fitted effect of over 55% in size
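Cell growth measured by CellTiter-Glo luminescence after a minimum 48 h, 37 C compound exposure with 20 nM CPT in Tdp1-knockout DT40 cells stably expressing hTDP1, seeded 400/well; qHTS titration format.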
DT40 TDP1 no CPT = qHTS for Inhibitors of human tyrosyl-DNA phosphodiesterase 1 (TDP1): qHTS in cells in absence of CPT | DT40 Tdp1-/- hTDP1 cells, no CPT, ATP luminescence, 48 h | Potency, µM (top dose mostly 46.2 µM), without a hit: top-dose activity change, negative = growth inhibition, usual class: inhibitors | 15% of 420,000 active; note: potency is the fitted concentration of half-maximal effect; nearly all actives have a fitted effect of over 55% in size
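DT40 Tdp1-/-;hTDP1 cells, no CPT (DMSO vehicle only), 400 cells/well; compounds pin-transferred; ≥48 hr, 37 °C; CellTiter-Glo 30 min RT dark, luminescence read.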
Active calls of the source: *; i = inactive; ? = inconclusive; / = no result shown; [ ] = dose if it differs, or a comment. Unless noted, calls come from the whole dose curve; as a rule, active = well fitted curve in the direction sought with a large enough effect; inconclusive = small, poorly fitted or top-dose-only effect, or another doubt; inactive = no such curve, though single readings can be large; an effect the other way counts as inactive or inconclusive. Unless noted, % is set by controls: 0 for no effect and ±100 for the full control effect.

SMILES	HT1080 IDH1KD tx	IL1B secr inh	ELG1 repair inh	HT1080-NT tox	TDP1 cell CPT	DT40 TDP1 no CPT
Cc1cccn2c(=O)c3cc(C(=O)NCCN4CCOCC4)c(=N)n(Cc4ccc(F)cc4)c3nc12	?	?	-19.0%	-22.3%	7.31µM*	7.31µM*
Cc1nc2cccnc2n1-c1cccc(C(=O)NCc2cccc(Cl)c2)c1	/	/	/	/	20.6µM*	18.4µM*
COc1ccc(C(=O)N2CCC2(C)C(=O)NC(C)C)cc1 (stereo not given)	22.8%	7.6	/	?	-7.9%	-6.5%
Cn1nnnc1SCC(=O)N1N=C(c2ccc(Cl)cc2)CC1c1ccco1 (stereo not given)	-17.6%	-8.1	?	-2.6%	20.6µM*	16.4µM*
Cc1ccc(C)c(N2CCN(C(C(=O)NC3CCCC3)C(C)C)CC2)c1 (stereo not given)	2.6%	-15.1	/	-2.7%	18.4µM*	20.6µM*
COC(=O)[C@]12CCCCC=C1N(Cc1cccc3ccccc13)C(=O)[C@H](CC(=O)NCc1cccs1)C2	?	-59.9*	/	?	?	?
O=C(Nc1ccccc1F)c1cnn2c1NC(=C1CC1)C=C2C(F)F	3.6%	/	/	15.5%	-3.4%	-11.8%
O=C(CCCSCCCC(=O)NN=Cc1ccccc1)NN=Cc1ccccc1	-2.3%	-2.8	/	-8.0%	?	23.1µM*
COc1cc(O)c(C(CCN2CCCC2)c2ccc(N(C)C)cc2)c(OC)c1 (stereo not given)	-14.7%	-13.4	8.2%	2.6%	14.6µM*	20.6µM*
CCN(CC)S(=O)(=O)c1cccc(C(=O)N[C@H](C(=O)NCc2ccccc2F)C(C)C)c1	2.0%	29.4	?	14.5%	?	?
CCC(C)(C)NC(=O)CN(Cc1ccccc1)C(=O)CCC(=O)Nc1nccs1	-0.8%	23.2	-5.4%	3.1%	-15.5%	-7.7%
CCCCCCn1c(=O)n2n(c1=O)[C@@H]1CN(S(=O)(=O)c3ccc(C)cc3)C[C@]1(O)[C@@H](OC(=O)Nc1cccs1)C2	?	-52.3*	/	?	23.1µM*	25.9µM*
CN(Cc1ccccc1)C(=O)c1ccc2c(c1)N(Cc1ccc(Cl)cc1)C(=O)c1ccccc1S2=O (stereo not given)	/	/	/	/	16.4µM*	16.4µM*
Cc1ccc(OS(=O)(=O)c2cn(C)c(=O)n(C)c2=O)cc1C	0.4%	-15.6	15.1%	?	4.0%	0.5%
Cc1cc(C)cc(-n2nnnc2SCC(=O)Nc2cccc(NC(=O)c3ccco3)c2)c1	-24.9%	-51.8*	?	-3.6%	?	?
CC1(C(=O)NS(=O)(=O)C2CC2)CCN(C(=O)COc2ccc(Cl)cc2Cl)C1 (stereo not given)	12.5%	15.1	/	?	-0.7%	1.7%
O=C(c1cc(-c2cccc(Cl)c2)nc2ccccc12)N1CCN(c2ccccn2)CC1	-13.2%	i	23.1µM*	-2.5%	?	?
Cc1noc(C)c1S(=O)(=O)N(CC(=O)Nc1ccc(C(F)(F)F)cc1)c1ccc(C(C)C)cc1	/	/	/	/	16.4µM*	23.1µM*
Cc1ccc(C)c(NC(=S)NNC(=O)c2csc(C)c2C)c1	7.7%	-0.8	0.6%	12.7%	?	?
C=CCNc1ncnc2c1ncn2C1OC(CO)C(O)C1O (stereo not given)	18.4µM*	65.9	-19.3%	9.2µM*	18.4µM*	20.6µM*
Cc1ccc2nc(N3CCN(Cc4nnnn4C4CCCC4)CC3)c(C#N)cc2c1	-5.0%	-4.1	?	-13.3%	?	23.1µM*
CCOc1c(Br)cc(C2C=C(C(=O)O)Nc3ncnn32)cc1OC (stereo not given)	/	/	/	/	2.3%	32.2%
O=C(NCc1ccccn1)c1ccc(OC2CCN(Cc3ccc(F)cc3F)CC2)cc1	-14.0%	-7.8	?	-12.4%	?	?
CCC(CC)C(C(=O)NCc1ccccc1)N(C)Cc1ccc(Cl)c(Cl)c1 (stereo not given)	?	-9.5	/	?	20.6µM*	14.6µM*
Cc1ccc(C)c(C(=O)CSc2nnnn2-c2cccnc2)c1	2.1%	-7.3	14.0%	11.4%	-10.0%	16.4µM*
SMILES	HT1080 IDH1KD tx	IL1B secr inh	ELG1 repair inh	HT1080-NT tox	TDP1 cell CPT	DT40 TDP1 no CPT
CCC1CCCCN1C(=O)c1sc(-n2nc(C)c(Cc3ccccc3)c2C)nc1C (stereo not given)	/	/	/	/	-27.2%	?
CCNc1ncc2ncc(=O)n(C3CC3)c2n1	/	/	/	/	?	-7.7%
NS(=O)(=O)c1ccc(Cc2ncc(C(F)(F)F)cc2Cl)s1	-7.0%	-15.4	-6.7%	-0.8%	?	?
CC(=O)OC1CC2C(C)(C)CCC(=O)[C@@]2(C)C2CC[C@@]3(C)C(c4ccoc4)OC(=O)C4OC43[C@]12C (stereo not given in full)	/	/	/	/	10.8%	16.2%
CC(=O)Nc1ccc(Nc2nnc(-c3ccc(O)cc3)c3ccccc23)cc1	1.7%	-26.3	-22.8%	-4.6%	-2.6%	-0.2%
CCc1nnc(NC(=O)CSc2nccn2Cc2ccc(F)cc2)s1	/	/	/	/	-21.9%	-16.8%
O=C(NCCc1ccccc1)c1nn(-c2ccc(F)cc2)nc1CO	/	/	/	/	-20.4%	-24.6%
Cc1ccc(CNC(=O)c2c(-c3ccccc3F)noc2C)o1	/	/	/	/	-21.9%	-26.7%
CCn1cc(CNC(=O)c2cc(-c3cc(OC)ccc3OC)nc3ccccc23)c(C)n1	4.0%	5.0	?	0.6%	?	23.1µM*
CNCc1nc(-c2ccc[nH]2)c2cc(Cl)ccc2n1	/	/	/	/	11.2µM*	14.1µM*
COc1ccc(CNC(=O)CC(c2ccc(OC)cc2)N2Cc3ccccc3C2=O)cc1 (stereo not given)	/	/	/	/	?	16.4µM*
Cc1ccc(Cl)cc1N1CCN(C(=O)CN2C(=O)CSc3c2c(C)nn3-c2ccccc2)CC1	/	/	/	/	?	-20.6%
CC(C)(C)C1=C(C#N)C(c2cccnc2)C(C#N)=C(N)O1 (stereo not given)	3.6%	0.5	25.6%	8.3%	?	?
Cn1c(=O)n(Cc2ccc(F)cc2)c(=O)c2c1nc1n2CCCN1Cc1ccccc1	-2.8%[9.24 µM]	?	20.6µM*	2.3%	?	23.1µM*
CCn1c(C)c(C(C)=O)c(N2CCN(c3ccccc3)CC2)nc1=S	14.1%	18.7	-9.8%	15.4%	-11.6%	-9.3%
